PREPL inh – PREPL enzyme inhibitors, primary screen, biochemical, fluorescence polarization; inhibition, % at 5.96 µM; recombinant PREPL, fluorescence polarization activity-based probe; 320,000 tested, 0.68% active; in the data active = inhibition above about 43%
LYPLA2 counter – LYPLA2 inhibitors, primary screen, counter-screen for PME1 inhibitor project, biochemical, fluorescence polarization, FP-Rh probe ABPP | Acyl-protein thioesterase 2 (Homo sapiens), O95372 | recombinant LYPLA2 | inhibition, % at 5.9 µM | 320,000 tested, 0.38% active | AID 2177, 2009;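 active = inhibition above the screen-wide mean plus 3 SD, limit set per campaign, cut at about 26% in these data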
PME-1 inh – PME-1 inhibitors via competitive probe labeling, primary screen, biochemical, fluorescence polarization, FP-Rh probe, HTS. recombinant PME-1. inhibition, % at 5.9 µM. 320,000 tested, 0.53% active. AID 2130, 2009;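 active = inhibition above the campaign mean of all compounds plus 3 SD, cut at about 26% in these data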;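 note: competitive labeling of PME-1 active site by serine hydrolase directed probe; inhibitors block probe labeling so polarization falls and inhibition rises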
Target sequence (Q9Y570 whole entry, looked up): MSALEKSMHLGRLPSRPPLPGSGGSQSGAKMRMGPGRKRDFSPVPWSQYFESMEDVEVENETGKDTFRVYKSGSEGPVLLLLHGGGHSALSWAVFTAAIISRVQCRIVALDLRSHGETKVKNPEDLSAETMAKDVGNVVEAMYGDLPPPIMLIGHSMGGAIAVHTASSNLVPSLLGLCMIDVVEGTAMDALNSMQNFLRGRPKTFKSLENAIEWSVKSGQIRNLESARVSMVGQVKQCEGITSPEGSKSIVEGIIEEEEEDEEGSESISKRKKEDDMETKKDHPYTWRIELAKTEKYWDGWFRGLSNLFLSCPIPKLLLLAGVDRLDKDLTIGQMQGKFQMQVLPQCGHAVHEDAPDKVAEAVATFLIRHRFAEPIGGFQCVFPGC
LYPLA1 inh – LYPLA1 inhibitors, primary screen, counter-screen for PME1 inhibitor project, biochemical, fluorescence polarization, FP-Rh probe ABPP. recombinant LYPLA1. inhibition, % at 5.9 µM. 320,000 tested, 0.16% active;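 active = inhibition above the mean of all tested compounds plus 3 SD, set per campaign, cut at about 14% in these data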;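 note: inhibitors block serine hydrolase probe labeling of LYPLA1 so polarization falls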
Target sequence (O75608 whole entry, looked up): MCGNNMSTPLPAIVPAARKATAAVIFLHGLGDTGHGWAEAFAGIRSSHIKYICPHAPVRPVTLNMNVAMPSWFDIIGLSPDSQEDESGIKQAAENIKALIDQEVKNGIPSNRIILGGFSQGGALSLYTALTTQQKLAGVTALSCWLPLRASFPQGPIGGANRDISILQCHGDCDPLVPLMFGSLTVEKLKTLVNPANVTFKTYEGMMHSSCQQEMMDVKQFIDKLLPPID
Fam108B inh – mouse Fam108B serine hydrolase inhibitors, primary screen, counter-screen for RBBP9 inhibitor project, biochemical, fluorescence polarization | recombinant Fam108B, FP-Rh probe fluorescence polarization | inhibition, % at 9.51 µM | 300,000 tested, 0.33% active;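 active = inhibition above the screen mean inhibition plus 3 SD, computed separately per campaign, cut at about 18% in these data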;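 note: inhibitors lower polarization as less probe binds the enzyme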
MEX-5 binding – MEX-5 zinc finger RNA-binding disruptors – biochemical, C. elegans, fluorescence polarization, MLPCN library, primary screen | MEX-5/FITC-TCR2 RNA binding; hits give low values | activity score (negative = inhibition of binding), % at 10 µM | 300,000 tested, 0.38% active | AID 1832, 2009;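 active = inhibition past about -25% in most replicates, and total fluorescence under double the plate's negative control median, limit read from the data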
LYPLA2 confirm – LYPLA2 inhibitors, retest, confirmation, counter-screen for PME1 inhibitor project, biochemical, fluorescence polarization, FP-Rh probe ABPP; AID 2232, 2010; 1,100 tested, 72% active; recombinant LYPLA2; shares compounds with LYPLA2 counter; inhibition, % at 5.9 µM;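 active = mean inhibition across replicates above the hit cutoff set in the primary screen, cut at about 26% in these data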;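 note: blocked labeling of the enzyme by serine hydrolase FP-Rh probe lowers polarization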
LYPLA2 gel ABPP – LYPLA2 inhibitors in proteome, late-stage follow-up, gel-based competitive ABPP, fluorescence, assay provider; rhLYPLA2 in mouse brain proteome, gel ABPP FP-Rh; AID 652029, 2013; shares compounds with LYPLA2 counter; 150 tested, 30% active; inhibition, % at 20 µM;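 active = inhibition of LYPLA2 enzyme probe labeling above about 50%, limit read from the data; inactive = inhibition below that limit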;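 note: loss of FP-Rh probe labeling of the LYPLA2 gel band measured as band density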
Hits are given with their value; 0 = inactive; - = no result shown. Hits are enriched below; roughly 1.6% of the tested compounds scored in any of these assays.

SMILES	PREPL inh	LYPLA2 counter	PME-1 inh	LYPLA1 inh	Fam108B inh	MEX-5 binding	LYPLA2 confirm	others
O=C(CSc1nnc(-c2ccncc2)s1)Nc1ccc(Cl)c(C(=O)O)c1	0	0	0	0	0	0	-
O/N=C/c1ccccc1Oc1ccc(Cl)cc1	0	0	0	0	0	0	-
S=C(NCCCN1CCOCC1)Nc1ccc(Cl)cc1	0	27	0	0	0	0	0
O=C(Nc1cccc(Oc2ccc(C(=O)O)c(C(=O)O)c2)c1)c1ccc(-c2ccccc2)cc1	0	54	0	0	0	0	40
O=C(O)c1cccnc1SCc1ccc([N+](=O)[O-])cc1	0	0	0	0	0	0	-
COc1ccc(CCNC(=O)c2cc([N+](=O)[O-])ccc2N2CCOCC2)cc1	0	0	0	0	0	0	-
COc1ccc(OC)c(S(=O)(=O)N2CCN3CCCC3C2)c1 (stereo not drawn)	0	0	0	0	0	0	-
Cc1c(Nc2ccc3nonc3c2[N+](=O)[O-])c(=O)n(-c2ccccc2)n1C	0	31.6	0	0	0	0	36.6
CCCCCCCCCC(=O)Nn1cnc2ccccc2c1=O	0	71	0	0	0	0	75	LYPLA2 gel ABPP=52
Cc1nc(N2CCCC2)c2nnn(Cc3ccccc3Cl)c2n1	0	0	0	0	0	0	-
O=C(O/N=C\c1ccc(N2CCCCC2)c([N+](=O)[O-])c1)c1cccc(C(F)(F)F)c1	0	0	0	0	0	0	-
COc1cccc(CNC(=O)C2CCC(CNS(=O)(=O)c3cccc4nsnc34)CC2)c1 (stereo not drawn)	0	26.4	0	0	0	0	46.1
Cc1cc(C(=O)OCC(=O)c2cccs2)c2ccccc2n1	0	31	0	0	0	0	43
Cc1cccc(C)c1NC(=O)COC(=O)c1ccccc1Nc1ccccc1	0	0	0	0	0	0	-
O=C1CCCC(=NNC(=O)c2ccc(CN3c4cccc5cccc(c45)S3(=O)=O)cc2)C1	-	-	-	-	-	-	-	LYPLA2 gel ABPP=0
CCN(C(=O)COC(=O)c1cccc(S(=O)(=O)N(CC)CC)c1)C1CCS(=O)(=O)C1 (stereo not drawn)	0	0	0	0	0	0	-
Oc1ccc2ccccc2c1N=Nc1ccc(F)cc1	0	28.5	0	0	0	0	0
CCCc1nn(C)c2c1C(c1cccnc1)C(C#N)=C(N)O2 (stereo not drawn)	0	29	0	0	0	0	0
Cc1c(Br)c([N+](=O)[O-])nn1CC(=O)N1CCN(C23CC4CC(CC(C4)C2)C3)CC1	0	27.3	0	0	0	0	0
Cc1ncoc1C(=O)N1CCCC(N2CCN(c3cccc(C(F)(F)F)c3)CC2)C1 (stereo not drawn)	0	63	0	0	0	0	69	LYPLA2 gel ABPP=0
Cc1c([N+](=O)[O-])cc(C(=O)Nc2ccc(Cc3ccncc3)cc2)cc1[N+](=O)[O-]	0	29	0	0	0	0	28
Cc1ccccc1NC(=O)CN1C(=O)COc2ccc(Cl)cc21	0	0	0	0	0	0	-
O=C(O)c1cccc(N2C(=O)c3ccc(Oc4ccc(Cl)cc4)cc3C2=O)c1	0	53	0	0	0	0	68	LYPLA2 gel ABPP=55
Cc1cc(C(=O)N2CCCC(N3CCN(c4cccc(C(F)(F)F)c4)CC3)C2)c(C)o1 (stereo not drawn)	0	31	0	0	0	0	41
NC(=O)c1noc(C(=O)N(CC(=O)NC2CCCC2)Cc2ccc3c(c2)OCO3)c1N	0	0	0	0	0	-	-
SMILES	PREPL inh	LYPLA2 counter	PME-1 inh	LYPLA1 inh	Fam108B inh	MEX-5 binding	LYPLA2 confirm	others
COc1cccc(NC(=O)COC(=O)c2c(-c3ccccc3)noc2C)c1	0	27.8	0	0	0	0	0
COc1ccc(C(CNC(=O)COc2c(C)cc(C)cc2C)N2CCOCC2)cc1 (stereo not drawn)	0	0	0	0	-	-	-
CSc1sc(-c2ccnc(SCC(=O)C(C)(C)C)n2)c2c1C(=O)CC(C)(C)C2	0	0	0	0	0	0	-
COc1ccc(CCNC(=O)COc2ncnc3cc([N+](=O)[O-])ccc23)cc1	0	0	0	0	0	0	-
CC(C)[C@H](NC(=O)c1ccco1)C(=O)OCC(=O)c1ccc(Br)s1	0	-	-	-	-	-	-
CCN(CC(=O)NC1CCS(=O)(=O)C1)S(=O)(=O)c1cc([N+](=O)[O-])ccc1C (stereo not drawn)	0	0	0	0	0	0	-
CC(C)c1ccc(NC(=O)c2ccc3c(c2)C(=O)N(Cc2cccnc2)C3=O)cc1	0	51	0	0	0	0	53	LYPLA2 gel ABPP=0
COc1ccc(C(=O)ON=C2CCCc3nonc32)cc1	-	-	-	-	-	-	-	LYPLA2 gel ABPP=0
O=C(Nc1ccc(S(=O)(=O)N2CCOCC2)cc1)c1cc(S(=O)(=O)N2CCOCC2)ccc1Cl	0	39.5	0	0	0	0	38.5
Clc1ccc(Oc2cccc(/C=N/n3cnnc3)c2)cc1	0	36.9	0	0	0	0	31.5
CCCCC(=O)N/N=C(\C)CC(=O)Nc1ccccc1Br	0	0	0	0	0	0	-
CC1(CCC(=O)N2CCCC(N3CCN(c4cccc(C(F)(F)F)c4)CC3)C2)CC1 (stereo not drawn)	0	32	0	0	0	0	31
CN(C)CCNS(=O)(=O)c1ccc(N2CCc3ccccc32)c([N+](=O)[O-])c1	0	0	0	0	0	0	-
Oc1ccc(N2CCN(c3ccnc4cc(Cl)ccc34)CC2)cc1	0	0	0	0	0	0	-
Cc1noc(C)c1NC(=O)N(C)C[C@H]1Oc2c(NC(=O)Cc3ccccc3)cccc2C(=O)N([C@H](C)CO)C[C@@H]1C	0	-	-	-	-	-	-
COc1ccc(CCNC(=O)COc2ccc(-c3ccccc3)cc2)cc1OC	0	30	0	0	0	-	31
COc1cc(C(=O)NCC(=O)NC(C)CCc2ccccc2)cc(OC)c1OC (stereo not drawn)	0	27.4	0	0	0	0	0
COc1ccc(C(=O)C2CCCN(C(=O)c3ccnn3C)C2)cc1OC (stereo not drawn)	0	0	0	0	0	0	-
COc1cc(/C=C(\C#N)C(=O)NCc2ccccc2)ccc1OCc1ccc(C(=O)O)cc1	0	41	0	0	0	0	29
Cc1nc(C(=O)NC2CC2)sc1C1(C)CC(c2cccc([N+](=O)[O-])c2)=NO1 (stereo not drawn)	0	0	0	0	0	0	-
COc1ccc(C)cc1NC(=O)C1CCN(S(C)(=O)=O)CC1	0	0	0	0	0	0	-
